Test results taken from the supplement of paper PMC6411743.
± gives the standard deviation of the averaged measurements. About 5,400 targets were measured; listed, in parts, are those with the largest changes and a random draw of the rest.

Target: A0A0A0MT26|P13637|P13637-2|P13637-3 (UniProt P13637)
Experiment: NP40-soluble protein abundance relative to vehicle (solubility fold change) (ratio); higher = more soluble protein in presence of GTP
Procedure: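 Solubility proteome profiling in Jurkat crude lysate. Lysate was treated with Mg-GTP (0.1-10 mM) for 10 min at room temperature and 3 min at 37 °C, then solubilised with 0.8% NP40 and benzonase, followed by ultracentrifugation. Proteins were quantified by TMT10 LC-MS/MS; the value is the NP40-soluble abundance relative to the NP40-processed vehicle, from 3 independent experiments.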

With Nc1nc2c(ncn2[C@@H]2O[C@H](COP(=O)(O)OP(=O)(O)OP(=O)(O)O)[C@@H](O)[C@H]2O)c(=O)[nH]1 [guanosine triphosphate] the NP40-soluble protein abundance (concentration: 0.1mM) was 1.01 ± 0.05, the NP40-soluble protein abundance (concentration: 0.5mM) was 1.01 ± 0.028 and the NP40-soluble protein abundance (concentration: 1mM) was 1.02 ± 0.028. The NP40-soluble protein abundance (concentration: 2mM) was 0.982 ± 0.029, the NP40-soluble protein abundance (concentration: 4mM) was 1.01 ± 0.042 and the NP40-soluble protein abundance (concentration: 6mM) was 1 ± 0.0083. The NP40-soluble protein abundance (concentration: 8mM) was 1 ± 0.034 and the NP40-soluble protein abundance (concentration: 10mM) was 0.958 ± 0.047.
